# A selection: hits, their analogues and other compounds. The true share with any hit is near 7.4%.
# NPC1 promoter act – qHTS Assay for NPC1 Promoter Activators; Huh7 NPC1 promoter luciferase reporter, 24 h; Potency, µM (top dose mostly 9.22 µM), without a hit: at the top dose activation, actives largely listed as activators; 2.4% of 320,000 active; further: % of control where 0% means no effect; nearly all actives have a fitted effect of over 60% in size
#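 Cells: Huh7 expressing luciferase under the NPC1 promoter, 1500/well. Seeded 2 h, compound added, incubated 24 h at 37 °C. Luciferase reagent, 10 min ambient, then luminescence.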
# FLuc counter – qHTS profiling assay for firefly luciferase inhibitor/activator using purifed enzyme and Km concentrations of substrates (counterscreen for miR-21 project) | 6.9% of 360,000 active | purified FLuc, Km substrates, luminescence inhibition | Luciferin 4-monooxygenase (Photinus pyralis), P08659 | Potency, µM (series often up to 57.5 µM), for the others: at the top dose activity change, negative = inhibition, hits mostly inhibitors;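 further: plate controls were vehicle for no effect and reference inhibitor for full effect; nearly all actives have a fitted effect of over 55% in size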
# Target sequence (P08659 whole entry, looked up): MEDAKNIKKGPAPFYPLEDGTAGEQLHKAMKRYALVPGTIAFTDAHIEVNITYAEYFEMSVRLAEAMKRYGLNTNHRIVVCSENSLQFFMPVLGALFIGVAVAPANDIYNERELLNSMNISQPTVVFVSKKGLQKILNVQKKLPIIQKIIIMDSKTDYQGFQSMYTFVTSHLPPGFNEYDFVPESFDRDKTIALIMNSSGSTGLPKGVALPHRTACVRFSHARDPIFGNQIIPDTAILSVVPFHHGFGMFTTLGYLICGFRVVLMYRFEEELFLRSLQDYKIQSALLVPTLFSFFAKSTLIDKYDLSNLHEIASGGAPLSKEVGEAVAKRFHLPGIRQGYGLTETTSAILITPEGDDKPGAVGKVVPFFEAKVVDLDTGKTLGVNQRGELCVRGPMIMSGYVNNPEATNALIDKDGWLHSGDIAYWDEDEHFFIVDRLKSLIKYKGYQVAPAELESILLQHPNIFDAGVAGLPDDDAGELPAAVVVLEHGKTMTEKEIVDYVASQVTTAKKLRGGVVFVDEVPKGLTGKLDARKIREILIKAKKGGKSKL
#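 Purified P. pyralis luciferase (10nM final) with 10uM D-luciferin and 10uM ATP (Km levels) in 50mM Tris acetate pH 7.5, 10mM Mg acetate, 0.01% Tween-20, 0.05% BSA; qHTS 6-point titration, ~60 µM downward; luminescence read.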
# KinaseGlo FLuc – Counterscreen for Luciferase (Kinase-Glo TM) Inhibition; 0.28% of 200,000 active; Kinase-Glo luciferase, ATP luminescence, 8 min; Potency, µM (titrated, usually from 38.3 µM), for the others: top-dose activity change, negative = inhibition, most hits filed as inhibitors; Luciferin 4-monooxygenase (Photuris pensylvanica), Q27757; AID 1379, 2008; further: on the % scale 0 is the no-effect control and ±100 the full control effect; nearly all actives have a fitted effect of over 60% in size
#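 Inhibition of Kinase-Glo luciferase light generation was assessed at 10 uM ATP in pH 7.2 imidazole buffer, with luminescence measured after eight minutes at ambient temperature.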
# Rab9 prom act – qHTS Assay for Rab9 Promoter Activators. Huh7 Rab9 promoter-luciferase reporter, luminescence, 24 h. Potency, µM (titrated, usually from 9.22 µM), for the others: at the highest dose activation, negative = inhibition, actives largely listed as activators. AID 485297, 2010. 2.8% of 320,000 active; further: % of control where 0% means no effect; nearly all actives have a fitted effect of over 60% in size
#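 Luciferase signal after 10 min detection reagent at ambient indicates Rab9 promoter upregulation; stably transfected Huh7 cells were treated 24 h with compound in DMSO at 37 °C, 5% CO2.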
# ELG1 genotox – qHTS screen for small molecules that induce genotoxicity in human embryonic kidney (HEK293T) cells expressing luciferase-tagged ELG1 | 1.3% of 330,000 active | HEK293T ELG1-luciferase reporter, luminescence, 16 h | Potency, µM (titrated, usually from 46 µM), for the others: top-dose activity change, positive = activation, hits mostly activators; further: % of control where 0% means no effect; nearly all actives have a fitted effect of over 60% in size
#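 Cells (2,000/well) expressing the ELG1-luciferase fusion are dosed by pin tool and kept 16 hr at 37 °C, 5% CO2. Signal comes from ONE-Glo luciferase reagent after 30 min at room temperature.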
# SMN2 splice up – qHTS Assay for Enhancers of SMN2 Splice Variant Expression. HEK293 SMN2-luciferase splicing reporter, luminescence, 30-36 h. 2.8% of 210,000 active. Potency, µM (titrated, usually from 46.1 µM), inactives show top-dose activity change, positive = activation, most hits filed as activators; further: % of control where 0% means no effect; nearly all actives have a fitted effect of over 55% in size
#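 qHTS luciferase splicing reporter: luminescence rises when SMN2 exon 7 is included in transfected HEK293 cells. Compound exposure lasted 30-36 h at 37C, with 4.5 mM final sodium butyrate as control, followed by a ONE-Glo read.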
# Active calls of the source: *; ? = inconclusive; nt = no result given; [ ] = dose if it differs, or a comment. The call rests on the fitted dose curve; in most records, active means well fitted curve in the direction sought with a large enough effect; inconclusive means small, poorly fitted or top-dose-only effect, or another doubt; inactive means no such curve, though single readings can be large; an effect the other way counts as inactive or inconclusive. Potency means the concentration at half of the fitted maximal effect.
SMILES,NPC1 promoter act,FLuc counter,KinaseGlo FLuc,Rab9 prom act,ELG1 genotox,SMN2 splice up
CN(C)/C=C/C(=O)c1ccc(-n2cccc2)cc1,3.55µM*,10.7µM*,-18.5%,2.82µM*,?,12.6µM*
CC(=O)c1ccc(NC(=O)CN2C(=O)CCc3cc(S(=O)(=O)N4CCC(C)CC4)ccc32)cc1,nt,-0.1%,nt,nt,nt,nt
CC(=O)N(/N=C1\Sc2ccccc2C1=O)c1ccccc1C,?,10.7µM*,-6.7%,3.16µM*,?,?
CC(C)c1ccc(NC(=O)c2cccc(Br)c2)cc1,1.41µM*,3.01µM*,-8.6%,0.708µM*,20.6µM*,14.1µM*
Cc1c2ccccc2nc2c(F)c(NC(C)C)c(F)c(F)c12,?,3.01µM*,-2.9%,?,?,15.8µM*
CCOC(=O)/C(=C\c1ccc(OC)c(OC)c1)C(=O)c1cccnc1,3.8%,-1.6%,nt,-0.7%,-1.2%,nt
Cc1ccc(C(=O)OCC(=O)c2c[nH]c3ccccc23)cc1NC(=O)c1ccco1,6.9%,?,0.1%,?,-8.0%,-3.9%
COc1cc(/C=C2/C(=O)N(c3cccc(Br)c3)N=C2C)cc(OC)c1O,-3.3%,16.9µM*,nt,-0.2%,-2.8%,nt
COc1ccc(-n2c(=O)cnc3cnc(N4CCNCC4)nc32)cc1,nt,nt,-2.0%,nt,nt,-9.3%
CNc1nc(-c2ccc3c(c2)CCN3C(=O)c2ccccc2C)cs1,3.98µM*,7.57µM*,-7.7%,2.24µM*,?,22.4µM*
O=C(c1ccc2c(c1)N(Cc1ccc(Cl)cc1)C(=O)c1ccccc1S2=O)N1CCOCC1 (stereo unspecified),nt,-3.9%,nt,nt,nt,-17.7%
O=C(COc1ccc2ccccc2c1Br)Nc1ccncc1,-13.7%,12µM*,nt,-10.5%,8.4%,nt
c1ccc(N2CCN(c3ncccn3)CC2)cc1,4.9%,-12.6%,2.4%,24.0%,5.7%,23.2%
CCCCC(=O)Nc1ccc(NC(=O)c2ccc(C)c([N+](=O)[O-])c2)cc1OC,1.0%,2.1%,4.0%,3.2%,-4.5%,1.3%
COc1cc(NC(=O)Cc2ccccc2)nc(OC)n1,-0.3%,-1.0%,nt,3.6%,5.0%,nt
CCn1nc(C)c(/C=N\NC(=O)c2ccc3c(c2)OCO3)c1C,5.2%,23.9µM*,-5.5%,2.5%,15.4%,18.8%
O=C(Nc1ccc2c(c1)OCCO2)C1CCC1,11.6%,0.9%[2.3 µM],-2.2%,0.5%,10.0%,13.8%
COC(=O)c1ccc2nc(Nc3nc4ccc(F)cc4s3)sc2c1,-18.5%,4.78µM*,2.0%,-20.5%,?,-93.4%
O=C(CNC(=O)c1ccccc1F)Nc1ccc2c(c1)CCC2,?,-19.2%,nt,?,?,nt
COc1cc2cc(C)c(SCC(=O)N3CCOCC3)nc2cc1OC,-0.7%,-1.9%,nt,-3.3%,6.0%,nt
CC(C)c1ccc2nc(NC(=O)C3CC3)sc2c1,1.58µM*,7.57µM*,nt,1.58µM*,?,nt
COc1ccc(-c2cc(C(=O)Oc3ccc(C)cc3)c3cc(C)ccc3n2)cc1,nt,-17.4%,nt,nt,nt,-2.9%
Nc1c(C(=O)Nc2ccc(C(=O)O)cc2)sc2nc3c(cc12)CCCC3,nt,0.19µM*,nt,nt,nt,?
Fc1ccc(-n2nnc(-c3ccccc3Cl)n2)cc1,-5.5%,0.1%,nt,-4.0%,-1.8%,nt
O=C(Nc1nc2cc3c(cc2s1)OCCO3)C1CCCCC1,0.501µM*,0.426µM*,nt,0.316µM*,?,nt
CCCCn1c(=O)c2oc3ccccc3c2n(Cc2ccc(OC)cc2)c1=O,nt,-0.6%,nt,nt,nt,nt
Cc1ccsc1C(=O)NCCc1c[nH]c2ccccc12,?,19µM*,nt,?,?,nt

# High-throughput results as filed in PubChem BioAssay.
